Values joined by “and” are separate entries in the source; they are usually repeats but may differ in a detail not shown here. Equal entries are not always repeated. Records with an inconclusive call do not appear. The source holds several records for some structures; these can differ, active in one and inactive in another. Active and inactive are the calls of the source. The call rests on the fitted dose curve; in most records, active means well fitted curve in the direction sought with a large enough effect in the repeat runs; inconclusive means weak or mixed curves; inactive means no such curve, though single readings can be large; an effect the other way counts as inactive or inconclusive.
What was measured:
[1] = A CellTox Green Cytotoxicity Assay to monitor cytotoxicity in HEK293 cells - 32 hour (AID 1224881); further: nearly all actives have a fitted effect of over 40% in size; further: potency means the concentration at half of the fitted maximal effect
Outline: (§1)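 Nonlytic real-time cytotoxicity: HEK293 + CellTox Green reagent plated, 5 h preincubation, pintool compound addition (23 nL in DMSO), 37 C for 40 h, fluorescence measured at successive time points.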

[2] = A CellTox Green Cytotoxicity Assay to monitor cytotoxicity in HepG2 cells - 0 hour (AID 1224882); further: nearly all actives have a fitted effect of over 35% in size
Outline: (§2)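 Read-out is fluorescence of a cyanine dye excluded from live cells that stains DNA of dead HepG2 cells, with signal proportional to cytotoxicity. Plates were read at 0, 8, 16, 24, 32 and 40 h after compound addition.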

[3] = A CellTox Green Cytotoxicity Assay to monitor cytotoxicity in HepG2 cells - 32 hour (AID 1224883); further: nearly all actives have a fitted effect of over 50% in size; further: potency means the concentration at half of the fitted maximal effect
Outline: as §2

[4] = A CellTox Green Cytotoxicity Assay to monitor cytotoxicity in HEK293 cells - 8 hour (AID 1224884); further: nearly all actives have a fitted effect of over 35% in size; further: potency means the concentration at half of the fitted maximal effect
Outline: as §1

[5] = qHTS RealTime-Glo MT Cell Viability Assay in HepG2 cells - 16 hour (AID 1224885); further: nearly all actives have a fitted effect of over 50% in size; further: potency means the concentration at half of the fitted maximal effect
Outline: (§3)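 HepG2 suspension premixed with RealTime-Glo reagents is plated at 600 cells per well and left 5 h at 37 C/5% CO2. Compounds in DMSO then go in, and bioluminescence reflecting viable cell number is recorded over 40 h.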

[6] = qHTS RealTime-Glo MT Cell Viability Assay in HEK293 cells - 24 hour (AID 1224886); further: nearly all actives have a fitted effect of over 50% in size; further: potency means the concentration at half of the fitted maximal effect
Outline: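 Reads taken at 0, 8, 16, 24, 32 and 40 h from the same wells. HEK293 cells (600/well) carried RealTime-Glo reagents from seeding, with compound added after a 5 h settle at 37 C.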

[7] = qHTS RealTime-Glo MT Cell Viability Assay in HEK293 cells - 8 hour (AID 1224887); further: nearly all actives have a fitted effect of over 50% in size; further: potency means the concentration at half of the fitted maximal effect
Outline: (§4)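 Cells were seeded together with NanoLuc luciferase and a prosubstrate that viable cells reduce to a luciferase substrate. After a 5 h incubation at 37 C/5% CO2, compounds were added and luminescence was measured repeatedly during 40 h of treatment.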

[8] = A CellTox Green Cytotoxicity Assay to monitor cytotoxicity in HEK293 cells - 16 hour (AID 1224888); further: nearly all actives have a fitted effect of over 35% in size; further: potency means the concentration at half of the fitted maximal effect
Outline: as §1

[9] = qHTS RealTime-Glo MT Cell Viability Assay in HepG2 cells - 0 hour (AID 1224889); further: nearly all actives have a fitted effect of over 50% in size; further: potency means the concentration at half of the fitted maximal effect
Outline: as §3

[10] = qHTS RealTime-Glo MT Cell Viability Assay in HEK293 cells - 0 hour (AID 1224880); further: top concentration of the series differs between compounds; nearly all actives have a fitted effect of over 45% in size
Outline: as §4

Measured: Potency
On the % scale 0 is the no-effect control and ±100 the full control effect.

CS(=O)(=O)OCCCCOS(C)(=O)=O
not listed: [10]
inactive: all other assays above

CCOc1ccc(NC(C)=O)cc1
inactive and 21.9 µM (active): [6]
inactive: all other assays above

CCOC(N)=O
not listed: [10]
inactive: all other assays above

NC(=O)c1cccnc1
not listed: [10]
inactive: all other assays above

CCCCC1(COC(=O)CCC(=O)O)C(=O)N(c2ccccc2)N(c2ccccc2)C1=O
inactive: all assays above

C[C@](N)(Cc1ccc(O)c(O)c1)C(=O)O
inactive: all assays above

CCCCNC(=O)NS(=O)(=O)c1ccc(C)cc1
not listed: [10]
inactive: all other assays above

NC(=O)n1c(O)c(C(=O)c2cccs2)c2cc(Cl)ccc21
not listed: [9] | [10]
inactive: all other assays above

CNNCc1ccc(C(=O)NC(C)C)cc1
active: [3] 24.5 µM and 19.5 µM
not listed: [10]
inactive: all other assays above

O=C(O)c1ccccc1
not listed: [10]
inactive: all other assays above

CN1CCC[C@H]1c1cccnc1
not listed: [10]
inactive: all other assays above

O=C(O)CC(O)C(=O)O (centres undefined)
inactive: all assays above

CN(N=O)C(=O)N[C@@H]1[C@@H](O)[C@H](O)[C@@H](CO)O[C@@H]1O
not listed: [10]
inactive: all other assays above

Cc1ncc([N+](=O)[O-])n1C
48.3 µM (active) and inactive: [4]
inactive: all other assays above

CCCCCCCCCCCC[N+](C)(C)Cc1ccccc1
inactive: [2] | [9]
active: [1] 38.1 µM and 29.9 µM and 23.9 µM | [3] 17 µM and 23.8 µM and 10.7 µM | [4] 59.7 µM | [5] 21.5 µM and 23.8 µM and 12 µM | [6] 4.28 µM and 4.23 µM and 3.01 µM | [7] 53.9 µM and 59.7 µM | [8] 48 µM and 53.2 µM and 26.8 µM

CC(C)C(=O)Nc1ccc([N+](=O)[O-])c(C(F)(F)F)c1
active: [6] 17.9 µM and 21.9 µM and 10.7 µM | [7] 22.5 µM and 21.9 µM and 9.52 µM
not listed: [10]
inactive: all other assays above

CC12CCC(CC1)C(C)(C)O2
not listed: [10]
inactive: all other assays above

CCCCC(CC)C(=O)O (centres undefined)
not listed: [10]
inactive: all other assays above

C1CCC(C(CC2CCCCN2)C2CCCCC2)CC1 (centres undefined)
active: [1] 19 µM | [3] 5.35 µM | [4] 26.8 µM | [5] 8.49 µM | [6] 16.9 µM | [7] 23.9 µM | [8] 23.9 µM
inactive: [2]

CC(=O)Nc1c(I)c(NC(C)=O)c(I)c(C(=O)O)c1I
inactive: all assays above

CN[C@H]1CC[C@@H](c2ccc(Cl)c(Cl)c2)c2ccccc21
active: [3] 19 µM | [5] 23.9 µM | [6] 21.3 µM
inactive: [2] | [9]

Cc1cn([C@H]2C=C[C@@H](CO)O2)c(=O)[nH]c1=O
not listed: [10]
inactive: all other assays above

C=C(C)C(=O)OCC(C)O (centres undefined)
not listed: [10]
inactive: all other assays above

COc1cccc(O)c1O
not listed: [6] | [7] | [10]
inactive: all other assays above

CCCC[P+](CCCC)(CCCC)CCCC
active: [6] 19.4 µM and 4.36 µM
not listed: [10]
inactive: all other assays above

Cc1cc(=O)oc2cc(O)ccc12
not listed: [10]
inactive: all other assays above

CCCCOC(=O)c1ccc(O)cc1
active: [6] 22.1 µM and 19.5 µM
not listed: [10]
inactive: all other assays above

CC/C(=C(\c1ccccc1)c1ccc(OCCN(C)C)cc1)c1ccccc1
active: [1] 35 µM [middle of 5 runs] | [3] 43.6 µM [middle of 5 runs] | [4] 44 µM [middle of 5 runs] | [5] 43.6 µM [middle of 5 runs] | [6] 24.5 µM [middle of 5 runs] | [7] 39.2 µM [middle of 4 runs] | [8] 39.2 µM [middle of 5 runs]
inactive: [2] | [9]

NC1CCCCC1
not listed: [10]
inactive: all other assays above

CCCc1cc(=O)[nH]c(=S)[nH]1
not listed: [10]
inactive: all other assays above

Cn1c(=O)c2c(ncn2C)n(C)c1=O
not listed: [10]
inactive: all other assays above

O=CC(=O)c1ccccc1
not listed: [1] | [10]
inactive: all other assays above

CN1CCc2cccc3c2[C@H]1Cc1ccc(O)c(O)c1-3
55.5 µM (active) and inactive: [1]
active: [5] 49.5 µM and 18.3 µM and 23.9 µM | [6] 14 µM and 8.17 µM and 23.9 µM | [7] 24.8 µM and 14.5 µM
not listed: [10]
inactive: all other assays above

CC(C)NCC(O)c1ccc(O)c(O)c1 (centres undefined)
48.4 µM (active) and inactive: [6]
not listed: [10]
inactive: all other assays above

CC1(C)S[C@@H]2[C@H](NC(=O)[C@H](N)c3ccccc3)C(=O)N2[C@H]1C(=O)O
inactive: [1] | [2] | [3] | [4] | [8]

CC1(C)O[C@@H]2C[C@H]3[C@@H]4CCC5=CC(=O)C=C[C@]5(C)[C@@]4(F)[C@@H](O)C[C@]3(C)[C@]2(C(=O)CO)O1
active: [9] 22 µM and 12.3 µM
inactive and 9.52 µM (active): [1] | [4]
not listed: [8] | [10]
inactive: all other assays above

O=C1c2c(O)cccc2Cc2cccc(O)c21
not listed: [10]
inactive: all other assays above

CCN(Cc1c(F)cccc1Cl)c1c([N+](=O)[O-])cc(C(F)(F)F)cc1[N+](=O)[O-]
active: [6] 43.6 µM
not listed: [7] | [10]
inactive: all other assays above

O=c1[nH]cc(F)c(=O)[nH]1
50.8 µM (active) and inactive: [1]
45.3 µM (active) and inactive: [3]
not listed: [10]
inactive: all other assays above

C=CCc1ccc(O)c(OC)c1
not listed: [10]
inactive: all other assays above

COc1ccc(CN(CCN(C)C)c2ccccn2)cc1
inactive: [1] | [2] | [3] | [4] | [8]

Nc1c(N=Nc2ccc(-c3ccc(N=Nc4cc(S(=O)(=O)O)c5ccccc5c4N)cc3)cc2)cc(S(=O)(=O)O)c2ccccc12
inactive: [1] | [2] | [3] | [4] | [8]
active: [6] 43.6 µM | [7] 24.5 µM

COc1ccc(OC(F)(F)F)cc1CN[C@H]1CCCN[C@H]1c1ccccc1
inactive: [2]
active: [3] 49 µM | [5] 54.9 µM | [6] 43.6 µM

C1=CC2C3C=CC(C3)C2C1 (centres undefined)
active: [4] 54 µM
not listed: [1] | [8] | [10]
inactive: all other assays above

Reference: PubChem BioAssay (Tox21)
